# Assay outcomes as filed in PubChem.
# Only some compounds are listed: those with a hit (about 1.5% of all), similar ones and a draw of the others.
# AID504770 – growth inhibition of E. coli YBA685, primary screen, V. cholerae RctB inhibitors. E. coli YBA685 rctB-dependent plasmid, OD600 growth, 3 h; stronger effect = lower value. z-score (test concentration not listed). 130,000 compounds, 0.27% hits. AID 504770, 2011; in the data active = z-score below about -2, passing the limit was not always enough
# Mtb MbtI inh – MbtI salicylate synthase inhibitors, primary screen, biochemical, fluorescence intensity; P9WFX0; purified MbtI enzyme, fluorescence intensity read-out; inhibition, % (concentration not given with the values); 100,000 compounds, 0.89% hits; AID 493033, 2011; in the data active = inhibition mostly above about 56%, no sharp cut-off; inactive = mostly below about 77%
# Polio RdRp inh – poliovirus RdRp elongation inhibitors, primary screen, biochemical, fluorescence polarization, total intensity | Genome polyprotein (Poliovirus type 1 (strain Mahoney)), P03300 | poliovirus polymerase elongation; stronger effect = lower value | % elongation, % (compound at 16.7 µg/mL) | 150,000 compounds, 0.66% hits; in the data active = % elongation below about 90%
# Target sequence (P03300 1749-2209 limits assumed): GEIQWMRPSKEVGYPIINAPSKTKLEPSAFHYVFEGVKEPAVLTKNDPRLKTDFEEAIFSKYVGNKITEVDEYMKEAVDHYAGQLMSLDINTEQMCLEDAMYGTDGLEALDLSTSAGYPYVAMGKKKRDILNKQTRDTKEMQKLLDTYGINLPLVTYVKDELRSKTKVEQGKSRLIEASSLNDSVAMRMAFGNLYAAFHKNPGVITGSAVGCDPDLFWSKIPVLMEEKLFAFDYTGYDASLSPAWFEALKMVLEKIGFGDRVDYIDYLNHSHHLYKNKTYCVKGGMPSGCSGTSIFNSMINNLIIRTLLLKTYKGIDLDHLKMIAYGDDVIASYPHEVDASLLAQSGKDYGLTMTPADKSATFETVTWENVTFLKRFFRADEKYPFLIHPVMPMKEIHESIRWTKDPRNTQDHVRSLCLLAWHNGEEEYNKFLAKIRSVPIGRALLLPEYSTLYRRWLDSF
# Mtb MenB inh – M. tuberculosis MenB inhibitors, primary screen, biochemical, absorbance; MenB enzyme assay, absorbance read-out; AID 540299, 2011; 100,000 compounds, 0.43% hits; 1,4-dihydroxy-2-naphthoyl-CoA synthase (Mycobacterium tuberculosis (strain ATCC 25618 / …; inhibition, % (concentration not given with the values); in the data active = inhibition above about 21%, passing the limit was not always enough
# * marks the source's active call; other numbers are inactive results; i = inactive; x = not tested or not shown.
SMILES,AID504770,Mtb MbtI inh,Polio RdRp inh,Mtb MenB inh
O=C(Nc1ccccc1)C(=S)N1CCOCC1,1.2,x,82*,-36
O=c1c2ccccc2n2c(=O)[nH]nc2n1Cc1ccc(F)cc1,0.65,3,98,-6
Cc1ccc(CC2CC(=O)N(C3CCCCC3)C2=O)cc1 (configuration not stated),0,-20,103,-21
COc1cc(Cl)ccc1N=NN1CCOCC1,-3.9*,x,x,x
CCN(CCCNC(=O)c1cc2c(=O)[nH]c3ccc(C)cc3c2s1)Cc1ccccc1,x,x,87*,x
Cc1nc2nc(C(F)(F)F)[nH]c2cc1Br,0.4,70*,104,-32
O=c1[nH][nH]c(=S)n1CCc1ccccc1,-0.55,68*,93,-13
O=C1C2SCCN2C(=S)N1c1cccc(C(F)(F)F)c1 (configuration not stated),-0.8,70*,100,2
O=C(Nc1ccccc1C(=O)NCCc1ccccn1)c1ccc(Cl)c(Cl)c1,0.1,x,x,x
CCOc1ccc(N2C(=O)CC(Sc3nccc(C)n3)C2=O)cc1 (configuration not stated),-0.4,32,104,-10
CC(C)c1nc(=S)[nH][nH]1,0.2,87*,84*,-8
COc1ccc(OCCSc2nc(C)cc(=O)[nH]2)cc1,-0.3,12,102,51*
CC(C)(C)NC(=O)N1CCc2ccccc2C1,-0.75,-5,101,-30
CCn1c(CCC(=O)O)nc2cc(S(N)(=O)=O)ccc21,-2,92,64*,-65
c1ccc(CSc2ncccn2)cc1,1.1,60*,102,0
CNC(=O)COC(=O)c1cccn1C,0.25,6,99,0
Cc1ccc(NC(=O)Cn2cc(C#N)c3ccccc32)cc1,1.8,3,102,56*
CCn1c(COc2ccc(C)cc2)nnc1SCC(=O)N1CCCc2ccccc21,0.95,1,99,23
O=C(NCc1ccco1)C(Sc1ccccc1)c1ccccc1 (configuration not stated),0.65,-5,102,33*
Cc1ccc(C(=O)CSC2=NCCCCC2)cc1,-0.85,16,93,33*
CCOc1ccccc1C1C(C#N)=C(SC)NC(=O)C1C(=O)OC (configuration not stated),0.7,x,x,x
COC(=O)CC1C(=O)NCCN1C(=O)CSc1nc2ccccc2c(=O)n1-c1ccc(C)cc1 (configuration not stated),2.2,20,100,5
CCc1cccc(NC(=O)Nc2cn(C)c(=O)c3ccccc23)c1,x,x,79*,x
CCCOc1ccc(/C=C/C(=O)Nc2sc(C)c(C)c2C(=O)OCC)cc1OC,x,x,73*,x
O=C1c2cccc3cccc(c23)N1c1ccccc1,-0.6,5,103,-17
SMILES,AID504770,Mtb MbtI inh,Polio RdRp inh,Mtb MenB inh
O=C(N[C@@H](CO)[C@H](O)c1ccc([N+](=O)[O-])cc1)C(Cl)Cl,-2.7*,-15,101,-5
FC(F)(F)c1ccccc1NNC(=S)NCCN1CCOCC1,0.7,71*,98,-25
CC[n+]1c(-c2ccccc2)c2cc(N)ccc2c2ccc(N)cc21,-0.05,4,75*,12
CCN1C(=O)C(=Cc2ccc(-c3ccc(Br)c(Cl)c3)o2)C(=O)N(CC)C1=S,1,90*,99,4
C=CCn1c(NCc2ccccc2)nc2ccccc21,-0.75,x,106,-3
Cc1ccc2c(c1)CCCN2C(=O)c1csc(C)c1,-0.05,0,98,-17
COC(=O)c1cc(-c2ccc(/C=C3\C(=O)NC(=O)C(C#N)=C3C)o2)ccc1Cl,2.4,84,101,-2
Cc1nc2c3ccccc3nc(NNC(=O)CCC(=O)N3CCN(c4ccccc4)CC3)n2n1,x,x,85*,x
CCCCN1C(=O)CS/C1=C(/C#N)C(=O)Nc1cccc(OC)c1,-0.9,-1,105,-7
O=C1CSc2ccccc2N1Cc1n[nH]c(=S)n1Cc1ccccc1,-0.4,56*,99,-30
CC(C)(C)C1=NN(c2nc3ccc(Cl)cc3s2)C(=O)C1,1.4,60*,106,9
CCN1CSC(=S)N(CC)C1,-2.5*,-6,101,-17
CCCCNC(=O)C1CCN(Cc2ccccc2OCC)CC1,-4.9,-1,102,-3
Cc1sc2c(c1C)CSC(C(=O)O)=C2,-1.4,98*,100,-20
CN(C(=O)Cc1cccs1)c1ccccc1,-0.25,x,102,7
O=C(Cc1ccc2c(c1)OCCO2)NCc1ccco1,1.4,28,x,7
C=CCN1C(=O)/C(=C\c2ccc(O)c(OC)c2)C(=O)NC1=S,-0.9,35,102,-72
COCCCNC(=O)c1cc2c(-c3cccc(OC)c3)nn(C)c2s1,x,x,103,x
Cc1cc(C)nc(N2CCNCC2)n1,-0.1,58,102,12
O=C(/C=C/Sc1ccc(Cl)cc1)c1ccccc1,0.4,-10,101,-8
Cc1nc2ccccc2c(=O)n1-c1ccc(C(=O)NC(C)c2ccccn2)cc1 (configuration not stated),1.8,0,34*,-35
CN1/C(=C/c2cccc[n+]2C)C=Cc2ccccc21,-0.8,3,87*,-84
Cc1ccccc1OCCSc1nnc(-c2cccs2)o1,x,x,109,x
CCn1cc(C(=O)O)c(=O)c2cc(F)c(N3CCN(C(=S)NC(=O)c4c(-c5ccccc5)noc4C)CC3)cc21,-0.7,-42,102,-12
Cc1nnc(SC2CCNCC2)s1,-0.15,3,104,-22
SMILES,AID504770,Mtb MbtI inh,Polio RdRp inh,Mtb MenB inh
NC(=NCCCCCCN=C(N)/N=C(\N)Nc1ccc(Cl)cc1)/N=C(\N)Nc1ccc(Cl)cc1,-5*,24,100,-5
COc1ccc(C2C(C#N)=C(N)Oc3c2ccc2cccnc32)cc1 (configuration not stated),0.9,11,102,33*
CN(C)C(=S)c1nc2ccccc2s1,-0.9,45,99,-50
COc1cccc(NC(=O)CCSc2nc(-c3ccco3)cc(C(F)(F)F)n2)c1,x,x,90*,x
Cc1sc2nc(CC(=O)N3CCCC3)[nH]c(=O)c2c1C,0.95,67,75*,-53
CCOC(=O)c1c(NC(=O)c2noc3c2CC(C(C)(C)C)CC3)sc2c1CCCC2 (configuration not stated),x,x,76*,x
COc1cccc(N=c2scc(-c3cccs3)n2CCCN2CCCC2=O)c1,-0.5,6,105,-40
